Screening results as filed in PubChem.
Pf growth 48h: Primary qHTS for delayed death inhibitors of the malarial parasite plastid, 48 hour incubation | Potency, µM (titrated, usually from 28.7 µM), inactives show top-dose activity change, negative = inhibition, actives largely listed as inhibitors | P. falciparum luciferase growth in erythrocytes, 48 h | 310,000 compounds, 5.9% hits; note: potency is the fitted concentration of half-maximal effect; % is set by controls: 0 for no effect and ±100 for the full control effect
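In quantitative HTS format, infected erythrocytes bearing luciferase-reporter parasites were treated for a single generation at 37 C. Luminescence after adding detection reagent served as the growth measure.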
Pf growth 96h: Primary qHTS for delayed death inhibitors of the malarial parasite plastid, 96 hour incubation | P. falciparum luciferase reporter growth, 96 h | Potency, µM (titrated, usually from 28.7 µM), for the others: top-dose activity change, negative = inhibition, actives largely listed as inhibitors | 320,000 compounds, 6.9% hits; note: potency is the fitted concentration of half-maximal effect; % is set by controls: 0 for no effect and ±100 for the full control effect
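96 h incubation, 37 C, 5% CO2, of luciferase-reporter P. falciparum-infected RBCs (2% hematocrit, 0.05% parasitemia final) with test compounds; endpoint luminescence.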
HCV inh: qHTS Assay for Inhibitors of Hepatitis C Virus (HCV) | Huh7.5.1 HCVcc-Cre infection, luciferase reporter, 44 h | Potency, µM (titrated, usually from 41.8 µM), for inactives: at the top dose activity change, negative = inhibition, actives largely listed as inhibitors | 340,000 compounds, 3.4% hits; note: potency is the fitted concentration of half-maximal effect; % is set by controls: 0 for no effect and ±100 for the full control effect
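Antiviral activity was scored by luciferase reporter output from cells infected with HCVcc-Cre (~0.5 moi) in presence of compound, 44 h infection period, cells seeded 1,000/well 4 h prior.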
Cycloheximide cs: Cycloheximide Counterscreen for Small Molecule Inhibitors of Shiga Toxin; 300,000 compounds, 12% hits; cell reporter, cycloheximide protein synthesis inhibition counterscreen; max response, %; AID 2314, 2010; in the data active = max response mostly above about 13%, no sharp cut-off; inactive = mostly below about 14%; note: read at 38.3 µM for the half of the compounds with a filed dose; 0% is about no effect
Shiga inhibitor: A qHTS for Small Molecule Inhibitors of Shiga Toxin; inhibition, % at 38.7 µM; Vero cells, Shiga toxin protein synthesis inhibition reporter; 290,000 compounds, 9.2% hits; AID 2315, 2010; in the data active = inhibition mostly above about 28%, no sharp cut-off; inactive = mostly below about 43%; note: 0% is about no effect
AMA1-RON2 inh: qHTS for Inhibitors of AMA1-RON; Towards Development of Antimalarial Drug Lead: Primary Screen; Potency, µM (doses to about 58.2 µM), inactives show at the highest dose activity change, negative = inhibition, actives largely listed as inhibitors; AID 720542, 2013; AlphaScreen AMA1-biotinylated RON2 peptide binding; 360,000 compounds, 0.2% hits; Plasmodium falciparum AMA1 (3D7) - RON2 peptide interaction;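 note: potency is the fitted concentration of half-maximal effect; 0% = vehicle wells and -100% = peptide control; nearly all actives have a fitted effect of over 45% in size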
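AMA1 (3D7) with his tag at 25 nM final met compounds first, then biotinylated RON2 peptide at 25 nM; detection used donor plus acceptor beads, 10 µg/mL apiece, read by AlphaScreen after 30 min at room temperature.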
* = called active by the depositor; i = inactive; ? = inconclusive; / = no result given; [ ] = remark or other dose. Only some compounds are listed: those with a hit (about 21% of all), similar ones and a draw of the others. Unless noted, calls come from the whole dose curve; as a rule, active = well fitted curve in the direction sought with a large enough effect; inconclusive = small, poorly fitted or top-dose-only effect, or another doubt; inactive = no such curve, though single readings can be large; an effect the other way counts as inactive or inconclusive.

SMILES | Pf growth 48h | Pf growth 96h | HCV inh | Cycloheximide cs | Shiga inhibitor | AMA1-RON2 inh
CCc1ccc(-c2nc(CN3CCCC(C(=O)NCCc4ccc(OC)c(OC)c4)C3)c(C)o2)cc1 (centres undefined) | ? | ? | 8.91µM* | -1.4 | -3.7 | -8.9%
Cc1cc(-n2c(C)cc(C(=O)COc3ccc(Cl)cc3C(N)=O)c2C)no1 | / | / | ? | / | / | 7.3%
Cc1nnc(NC(=O)CSc2nnnn2Cc2ccccc2)s1 | -10.0% | / | 27.4% | -1.8 | -7.4 | 0.3%
CCc1nc(-c2ccc(OC)c(OC)c2)cc2cc(OC)c(OC)cc12 | -22.3% | 9.28µM* | 3.16µM* | -2.0 | -10.5 | 2.0%
O=C(N/N=C/c1ccc[nH]1)c1ccc([N+](=O)[O-])cc1 | 31.7% | ? | ? | 19.8* | 16.6 | 12.2%
O=C(OCc1ccccn1)c1ccc(COc2ccc3ccccc3c2)o1 | 82.4% | 219.9% | 18.5% | 44.5* | 65.8* | 20.7%
O=C(CSc1nnc(-c2cccs2)o1)N1CCOCC1 | 43.6% | -16.7% | 15.1% | -2.2 | -5.3 | 11.0%
Cc1[nH]n2c(=O)cc(Cc3ccccc3)nc2c1C#N | -7.3% | 10.4µM* | 13.4% | -2.5 | 6.6 | 0.0%
COc1ccc(OCC(=O)Nc2nc3c(s2)CCCC3)cc1 | 18.5% | 3.3% | ? | 35.9* | 67.9* | -19.7%
O=C1NC(=O)C(Cc2ccc(O)cc2)N1 (centres undefined) | / | / | 8.8% | / | / | 7.3%
O=C(CNC(=O)[C@@H]1Cc2ccccc2CN1)Nc1ccc2c(c1)OCCO2 | 41.9% | 53.1% | 15.8% | 37.1* | 60.1* | 29.6%
COc1cc(C(=O)COC(=O)c2ccco2)cc(OC)c1OC | / | / | 15.9% | / | / | 2.2%
COc1ccc(-c2cc(C(=O)N3CCCCCC3)no2)cc1 | 180.8% | 10.0% | -14.8% | 19.7* | 69.8* | 5.0%
COc1ccc(Cl)cc1C(=O)NNC(=O)c1cccs1 | / | / | 22.9% | / | / | 13.2%
Cc1ccc2nc(N3CCC(C(=O)O)CC3)nc(-c3ccccc3)c2c1 | 12.0% | 14.9% | 10.5% | -7.0 | -9.4 | -10.7%
Cc1nnsc1C(=O)Nc1ccc(Cl)cc1Cl | 3.9% | 0.0% | 26.5% | -0.6 | -12.1 | -1.0%
Cc1ccc2c(c1)C(c1ccccc1)N(C(=O)c1cccc([N+](=O)[O-])c1)CC(=O)N2 (centres undefined) | ? | -6.7% | -17.1% | -2.6 | -4.9 | -14.8%
Fc1ccc(-[n+]2nc(Nc3ccccc3)sc2-c2c(Cl)cccc2Cl)cc1 | ? | ? | 10µM* | -0.9 | 10.6 | ?
COc1ccc2c(=O)c(C(=O)NCCc3ccc(OC)c(OC)c3)c[nH]c2c1 | 10.4µM* | ? | -27.3% | -0.9 | -8.6 | 5.1%
Cc1ccc(C(=O)C(C)OC(=O)c2ccccc2[N+](=O)[O-])cc1 (centres undefined) | 272.0% | 0.0% | -1.8% | 50.1* | 71.0* | ?
Cc1ccc(C)n1-c1c(C(=O)NN)cnn1-c1ccccc1 | 10.4µM* | ? | 5.3% | -3.5 | -4.4 | 29.8%
Nc1nc(NCCCN2CCOCC2)nc(Nc2ccc(F)cc2)c1[N+](=O)[O-] | 13.1µM* | ? | 7.7% | -3.8 | -3.3 | 14.7%
O=C(c1ccc2c(=O)n3c(nc2c1)CCC3)N1CCN(S(=O)(=O)c2ccccc2Br)CC1 | / | / | -4.3% | / | / | 2.8%
CNC(=S)Nc1cccc(C(C)=O)c1 | 14.1% | 19.0% | 14.6% | 1.9 | 14.7 | -15.3%
COc1cccc(C2=CC(=O)C[C@H](c3ccc(Cl)cc3)C2)c1 | 2.94µM* | ? | -4.4% | / | / | 1.2%
SMILES | Pf growth 48h | Pf growth 96h | HCV inh | Cycloheximide cs | Shiga inhibitor | AMA1-RON2 inh
O=C(OCC(=O)N1CCN(c2ccccc2)CC1)c1ncc(Cl)c(Cl)c1Cl | -10.6% | 28.9% | 7.6% | / | / | -14.5%
COc1cccc(CN2CC(C(=O)N(C)CCCC3CCCC3)CCC2=O)c1 (centres undefined) | -20.6% | -14.6% | -3.0% | 6.3 | 15.1 | 1.1%
O=C(Cc1ccc(Cl)cc1)Nc1ncc([N+](=O)[O-])s1 | 0.0% | 2.3% | -11.4% | 43.2* | 67.4* | 6.2%
CCCCCOc1ccc(/C(C)=N/NC2=NCCN2)cc1 | 7.38µM* | 11.7µM* | ? | -2.6 | 0.9 | -0.8%
CCc1cc(=O)oc2c3c(cc(OCC(=O)NCCC(=O)O)c12)OC(C)(C)CC3 | -19.3% | ? | -2.4% | -3.0 | -10.9 | 2.6%
CCC1=C(OC(=O)N(CC)CC)N2C(=O)OC(=NCC3CC3)[C@]2(Cc2ccccc2)[C@H]2C1=CC[C@H]1C(=O)N(C)C(=O)[C@H]12 | 10.4µM* | 9.28µM* | -20.4% | -3.7 | -7.0 | -7.8%
O=C(N/N=C\c1ccccc1)c1cccc(C(=O)N/N=C\c2ccccc2)n1 | / | / | 18.9% | / | / | 66.6%
Cc1ccc(S(=O)(=O)N2CC(C)N(C(=O)N3CCOCC3)C2C)cc1 (centres undefined) | 3.6% | -7.4% | -14.3% | -2.3 | -6.0 | -0.5%
Oc1c(Br)cccc1/C=N/c1ncn[nH]1 | 0.7% | ? | 13.5% | -4.6 | -13.4 | -11.5%
COc1cc(C(=O)OCC(=O)NC(=O)C2CCCCC2)ccc1OC(F)F | ? | 45.1% | 10.6% | 5.1 | -6.9 | -4.1%
FC(F)(F)c1ccnc(Sc2n[nH]c(C(F)(F)F)n2)c1 | 1.4% | ? | 1.8% | -0.7 | -0.8 | 7.5%
NC(=O)c1cc(S(=O)(=O)N2CCc3ccccc3C2)cs1 | -6.2%[0.00184 µM] | 44.5% | 12.2% | -0.8 | -5.3 | -3.6%
S=C1Nc2ccccc2CS1 | / | / | / | / | / | 101.1%
CC1CN(C(=O)Cn2cc(S(=O)(=O)CC(=O)N(C)c3ccccc3)c3ccccc32)CC(C)O1 (centres undefined) | -12.2% | 13.1µM* | 6.1% | -1.4 | -12.2 | 9.5%
O=C(Nc1nccs1)c1cc(-c2ccccc2)nc2ccccc12 | 2.62µM* | 3.29µM* | ? | -4.0 | -4.1 | 55.3%
O=C(Nc1ccccc1C(F)(F)F)NC1CCCCCCC1 | / | ? | 1.0% | 15.6 | 25.8 | 2.3%
Cc1ccc(C(=O)N/N=C\c2ccc[nH]2)cn1 | / | 19.1% | 8.91µM* | 18.6* | 23.8 | -30.5%
CCS(=O)(=O)c1ccc2oc(Nc3ccc(C(C)(C)C)cc3)nc2c1 | ? | -29.4% | ? | -1.5 | 3.5 | -21.9%
COc1cc(/C=N/NC(=O)c2ccccc2O)ccc1OCC(=O)Nc1ccccc1 | ? | -23.2% | -12.3% | 14.5* | 19.4 | -2.8%
CCCCNc1c([N+](=O)[O-])cc(C)cc1[N+](=O)[O-] | -14.2% | ? | ? | -2.5 | -7.5 | 18.9µM*
CNCCCC1Sc2ccccc2Oc2ccccc21 (centres undefined) | ? | 9.28µM* | ? | -4.5 | -7.7 | 13.9%
COc1ccc(C(=O)Cn2cc([N+](=O)[O-])nc2C)cc1 | 5.3%[0.00184 µM] | 24.9% | 4.1% | 2.3 | -6.6 | 15.0%
O=S(=O)(CCc1nc2ccccc2s1)c1ccc2ccccc2c1 | / | -5.3% | 8.8% | 32.2* | 118.0* | 1.1%
Cc1cccc(C[C@H](C(=O)O)N2C(=O)c3ccc(C(=O)O)cc3C2=O)c1 | -4.7% | -7.7% | / | -2.2 | 1.9 | /
Clc1cccc(Cc2c(-c3ccccc3)nc3c4ccccc4ccn23)c1 | / | / | / | / | / | 25.8%
